Assay results from PubChem BioAssay AID602296 (Broad Institute, 2012).
Among all 2,000 compounds or so, about 190 (9.5%) were called active. Inconclusive results (about 14%) are left out.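 How the source made its calls: active means fitted activation curve crossing 40% at a concentration no higher than the sample's top valid tested dose; inconclusive means flat fitted curve at 30% to 70% activation, or poor curve fit; inactive means signal decrease, flat curve within 30%, or the rest.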 Only a sample is shown.

assay: sustained heat shock response element induction – cell-based, mouse, luciferase, cherry-pick, dose, confirmation (AID 602296); settings: NIH3T3-HGL HSF-1 response element luciferase, 48 h; series mostly up to 26 µM;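 further: test compounds applied by themselves with no MG132 co-treatment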

Compound | outcome
CC12CCC(=O)N1C(C(=O)Nc1cccc3ccccc13)CS2 (configuration not stated) | inactive
COc1ccc(CNCC(O)COc2ccc(C(C)(C)c3ccccc3)cc2)cc1 (configuration not stated) | inactive
COc1ccc(Cl)cc1NC(=O)CCc1nc(-c2ccccc2F)no1 | inactive
Cc1ccc(-c2ccc(=O)[nH]n2)cc1 | inactive
c1ccc(Cn2nnnc2C(c2cccs2)N2CCc3ccccc3C2)cc1 (configuration not stated) | inactive
COc1ccc(N/C=C(\C=C\C#N)S(=O)(=O)c2ccccc2)cc1 | inactive
Cc1cccc(NC(=S)N(CCN(C)C)C(C)c2cccnc2)c1 (configuration not stated) | inactive
COCCOC(=O)C1=C(C)NC(C)=C(C(=O)OCCOC)C1/C=C/c1ccccc1OC | inactive
COc1ccc(C(=O)COC(=O)c2cccnc2SC)cc1 | inactive
CCOc1ccc(S(=O)(=O)NNC(=S)Nc2ccc(Br)cc2)cc1 | inactive
CCOC(=O)c1c(NC(C)=O)sc2c1CCC(C=NCCCN(CC)CC)=C2Sc1ccccc1 | inactive
O=C(c1ccc(Br)cc1)N1CCCC(c2nc(-c3cccs3)no2)C1 (configuration not stated) | inactive
Cc1[nH]c2ccccc2c1CN1CCN(c2ccccn2)CC1 | inactive
CCOc1ccc(NC(=O)C2CC(=O)N3CCCN=C3S2)cc1 (configuration not stated) | inactive
CCOC(=O)c1nnc(-c2ccccc2)nc1Sc1ccccc1Cl | inactive
CCC(NC(=O)/C(=C\c1ccc2c(c1)OCO2)NC(C)=O)C(=O)O (configuration not stated) | inactive
Cc1cc(NC(=O)CSc2nc3c(cc2C#N)CCC3)no1 | inactive
Cc1nonc1C1CCCN1Cc1cn[nH]c1-c1ccc(-c2ccccc2)cc1 (configuration not stated) | inactive
Cc1ccc2c(CN3CCN(S(=O)(=O)/C=C/c4ccccc4)CC3)cc(=O)oc2c1 | inactive
O=C1C2CCCCC2C(=O)N1Cc1ccccc1 (configuration not stated) | inactive
CC(C)C(C)N(Cc1ccc(C(=O)O)cc1)C(=O)c1ccc2ccccc2n1 (configuration not stated) | inactive
O=C(Nc1ccn(Cc2ccccc2F)n1)c1ccc(COc2ccc(Cl)cc2Cl)o1 | inactive

Compound | outcome
Cn1c(CN2CCN(c3ccc(Cl)cc3)CC2)nc2ccccc21 | inactive
Brc1ccc(CSc2nnc(-c3ccccn3)n2Cc2ccco2)cc1 | inactive
CSc1nc(S(=O)(=O)c2ccc(C)cc2)c(Cl)s1 | inactive
COc1ccc(CCNCc2cc(C)n(-c3ccc(OC)cc3)c2C)cc1 | inactive
Cc1cc(C(=O)N/N=C/c2ccc([N+](=O)[O-])s2)c2ccccc2n1 | inactive
Clc1ccc(-n2cc(COCc3ccccc3)nn2)cc1 | inactive
COc1ccc(OC)c(S(=O)(=O)Nc2ccccc2O)c1 | inactive
COc1ccc(Cl)cc1N(CC(=O)Nc1ccccc1SC)S(C)(=O)=O | inactive
CCOC(=O)/C=C/C(=O)OCC(=O)NC(c1ccccc1)c1ccccc1 | inactive
Cc1onc(-c2ccccc2)c1C(=O)N/N=C/c1cccc(O)c1 | inactive
C=CCc1ccc(OCC(O)CO)c(OC)c1 (configuration not stated) | inactive
NC(=O)c1ccc(NC(=O)CC23CC4CC(CC(Br)(C4)C2)C3)cc1 | inactive
Cc1cccn2c(=O)nc(SCC(=O)N3N=C(c4cccs4)CC3c3ccc(F)cc3)nc12 (configuration not stated) | inactive
O=C(NNc1c(F)c(F)cc(F)c1F)c1ccc(Cl)nc1 | inactive
CCOc1ccc(CN(C)CC(O)COC(c2ccc(OC)cc2)c2ccc(OC)cc2)cc1 (configuration not stated) | inactive
O=C(/C(=N/N=C/c1ccc(O)c(O)c1)c1ccccc1)c1ccccc1 | inactive
Cc1ccc(Cl)c2c1=NC(=O)C=2c1[nH]c(=S)[nH]c1O | inactive
Cc1ccc(N(Cc2ccc(C(=O)Nc3ccccc3C(=O)NCc3ccco3)cc2)S(C)(=O)=O)cc1C | inactive
CC(C)=C1C2CCC1C1C(=O)N(c3nc(-c4ccccc4)c(C)s3)C(=O)C21 (configuration not stated) | inactive
COc1ccc(CCNC(=O)C2CCCN(Cc3nc(-c4ccccc4C)oc3C)C2)cc1OC (configuration not stated) | inactive
O=C1[C@@H]2Cc3c([nH]c4ccccc34)C(c3ccc([N+](=O)[O-])cc3)N2C(=O)CN1C1CC1 (some centres not stated) | inactive
CC(=O)c1ccc(N=C2C(=O)Nc3ccccc32)cc1 | inactive

Compound | outcome
Cc1ccc(-c2[nH]c3ccccc3c2C(C[N+](=O)[O-])c2ccco2)cc1 (configuration not stated) | inactive
Cc1cc(Sc2nnc(N)s2)c2ccccc2n1 | inactive
COC(=O)Nc1ccc(S(=O)(=O)N2CCC(C(=O)N3CCCC(C)C3)CC2)cc1 (configuration not stated) | inactive
CC12CN(C(=S)Nc3ccccc3)CC(C)(CN(C(=S)Nc3ccccc3)C1)C2=O | inactive
COc1ccccc1C(=O)NCCCNC(=O)c1ccccn1 | inactive
NCCCCCc1nnc(SC/C=C/c2ccccc2)o1 | inactive
COc1cc(-c2nnc(SC/C=C/c3ccccc3)n2N)cc(OC)c1OC | inactive
COc1cccc(-c2c(C(=O)N/N=C(\C)c3ccc(Cl)s3)nnn2-c2nonc2N)c1 | inactive
C=C(C)Cn1c(SCC(=O)O)nnc1-c1ccc(OC)cc1 | inactive
CC(=O)COc1cccc2ccc(/C=C/c3ccc(Br)s3)nc12 | inactive
Cc1[nH]n(-c2ccccc2)c(=O)c1C(C[N+](=O)[O-])c1ccc(F)cc1 (configuration not stated) | inactive
C=CCn1c(C2CCCCC2)n[nH]c1=S | inactive
S=c1[nH]nc(-c2cc(-c3ccccc3)n[nH]2)n1/N=C/C(Br)=C/c1ccccc1 | inactive
COc1ccc2cc(S(=O)(=O)N3CCCCC3)ccc2c1S(=O)(=O)N1CCCCC1 | inactive
CCOC(=O)COc1ccc(/C=C2/SC(=Nc3ccccc3)N(Cc3cccnc3)C2=O)cc1OC | inactive
CCCCc1nnc(NC(=O)C(C)Sc2nc(C)cc(=O)[nH]2)s1 (configuration not stated) | inactive
CCn1c(CNC(C)=O)nnc1SCC(=O)c1ccc(Br)cc1 | inactive
COc1ccc(C(CCNCc2ccccc2)c2ccc(F)cc2)cc1 (configuration not stated) | inactive
Nc1cnn(Cc2ccc(F)cc2)c1 | inactive
CC1=CC(C)(C)Nc2ccc(OC(=O)C(Cc3ccccc3)N3C(=O)c4ccccc4C3=O)cc21 (configuration not stated) | inactive
CCOc1ncccc1C(=O)N(C)CC1COc2ccccc2O1 (configuration not stated) | inactive
O=C(CCCN1C(=O)c2cccc3cccc(c23)C1=O)Nc1ccon1 | inactive

Compound | outcome
CCN(CC)CCOc1ccc(/C(=C(/Cl)c2ccccc2)c2ccccc2)cc1 | inactive
CCCCN(C)C(=O)C1CCC(CNS(=O)(=O)c2ccc3c(c2)CC(C)N3C(=O)C2CC2)CC1 (configuration not stated) | inactive
Brc1ccc2c(c1)C(c1cccnc1)=NNC(c1cccs1)=N2 | inactive
Cc1ccc(-n2c(C)cc(C(=O)COc3c(CO)cc(F)cc3CO)c2C)cc1C | inactive
Cc1c(NC(=O)CSc2nnc3c4ccccc4n(CCc4ccccc4)c3n2)c(=O)n(-c2ccccc2)n1C | inactive
CC(=O)Nc1ccc(N2C(=O)C3C4CC(=O)C(c5ccccc54)C3C2=O)cc1 (configuration not stated) | inactive
O=c1[nH]c(CSc2ccccn2)nc2c1oc1ccccc12 | inactive
C=CCn1c(COc2ccc(CC)cc2)nnc1SC/C(O)=C(\C#N)c1nc2ccccc2[nH]1 | inactive
O=C(CSC1=NCCN1)Nc1cccc(C(F)(F)F)c1 | inactive
S=C(NCCSCc1ccc(Cl)c(Cl)c1)Nc1ccccc1 | inactive
CC1(C)CC(=O)C2=C(C1)N1C(=C(C#N)C2c2ccc(Cl)cc2)N=C(N)c2ccccc21 (configuration not stated) | inactive
O=C(CNS(=O)(=O)c1ccc(Br)s1)NCc1ccccc1 | inactive
Cc1ccc(CNC(=O)Cn2ccc3ccccc3c2=O)o1 | inactive
CNC(=O)N(O)C1N(/N=C/c2c(F)cccc2Cl)C(=S)SC1(C)C (configuration not stated) | inactive
FC(F)(F)c1ccc(Sc2nnc(-c3cccs3)n2CC2CCCO2)nc1 (configuration not stated) | inactive
Clc1ccc(CCNc2nc3ccccc3n3nnnc23)cc1 | inactive
O=C(Nc1cccc(Cl)c1)N1CCC(CO)(CCOc2ccccc2)CC1 | inactive
COc1ccc(/C=C/C(=O)c2ccc(O)cc2)cc1COc1ccc(F)cc1 | inactive
Oc1cc(-c2ccccc2)c2ccccc2c1 | inactive
Cc1nc2cc3nc(C(F)(F)F)[nH]c3cc2[nH]1 | inactive
COc1ccccc1CCC(=O)OCC(=O)Nc1c(Br)cc(C)cc1Br | inactive
O=C(NCCc1ccc(O)c(O)c1)C1COc2ccccc2O1 (configuration not stated) | inactive

Compound | outcome
CC(NC(=O)c1ccc(C(C)(C)C)cc1)C(c1cccs1)N1CCOCC1 (configuration not stated) | inactive
CCNC(=O)C(=O)NCc1ccncc1 | inactive
CCn1cnc2c1c(=O)n(Cc1nnc3n1-c1ccccc1SC3)c(=O)n2Cc1ccccc1 | inactive
N#Cc1cc(Cl)c(NCC2CCCO2)cc1C#N (configuration not stated) | inactive
Cc1ccc(S(=O)(=O)NNC(=O)c2sc3nc(C)cc(C)c3c2-n2cccc2)cc1 | inactive
Clc1ccc(CO/N=C/c2c(-c3ccccc3)nc3n2CCS3)c(Cl)c1 | inactive
Cc1ccc(-c2nc3ccccc3[nH]2)cc1NC(=O)c1ccc2c(c1)OCO2 | inactive
COc1cccc(NC=C2C(=O)OC3(CCCCC3)OC2=O)c1 | inactive
Cc1sc2nc(CSc3cccc(C(F)(F)F)c3)[nH]c(=O)c2c1C | inactive
COc1ccc(N2C(=O)CC(Sc3nnnn3-c3ccc(F)cc3)C2=O)cc1 (configuration not stated) | inactive
CC(C(=O)Nc1ccccc1Br)N1c2cccc3cccc(c23)S1(=O)=O (configuration not stated) | inactive
CC(=O)c1ccc(N2CCN(C(=O)c3n[nH]c4ccccc34)CC2)cc1 | inactive
Cc1ccc(C(=O)Cn2nnc(-c3ccccc3-n3cnnn3)n2)cc1 | inactive
COc1ccccc1NC(=O)C1=C(C)NC2=C(C(=O)CC(c3ccc(OC)c(OC)c3)C2)C1c1coc2ccccc2c1=O (configuration not stated) | inactive
Cc1ccc(S(=O)(=O)N(C)c2ccc(C)c([N+](=O)[O-])c2)cc1 | inactive
CCOC(=O)C1=C(C)Nc2nc3ccccc3n2C1c1ccncc1 (configuration not stated) | inactive
COc1ccc(NC(=O)C(NCC(C)C)c2ccccc2)cc1Cl (configuration not stated) | inactive
O=S(=O)(c1ccc(-n2cnnn2)cc1)N1CCNCC1 | inactive
CCCCCCCCCCCC(=O)c1c(O)cccc1O | inactive
